In PubChem BioAssay AID1159580 (chemical genetic matrix, 2015):
Where “and” joins values, the source holds several entries; their conditions need not be identical. Identical values can stand only once. Hit rate of the full screen: of about 5,500 compounds, about 2,000 (36%) were called active. Another 18% or so got no clear call; they are omitted. Cut-off read from the data, not from the text of the source: active = normalized growth mostly below about 0.91 (no sharp cut-off); inconclusive = no clear call, values can overlap the other calls; inactive = mostly above about 0.92. The list shows a part of the results.

Experiment: chemical genetic growth profiling, strain panel (AID 1159580);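 note: tested at 20 µM; growth read once vehicle control cultures reached saturation at 30 °C; 1 = growth at the plate median or of vehicle wells; lower values mean less growth of the strain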
Details: S. cerevisiae deletion strains, growth OD

Measured: normalized growth

COc1ccc(-c2cc(=O)c3c(O)c(OC)c(O[C@H]4O[C@H](CO[C@@H]5O[C@@H](C)[C@H](O)[C@@H](O)[C@H]5O)[C@@H](O)[C@H](O)[C@H]4O)cc3o2)cc1
inactive: locus YAL021C, strain ccr4, stronger effect = lower value 1.02 | locus YAL026C, strain drs2, stronger effect = lower value 1 | locus YAL030W, strain snc1, stronger effect = lower value 1.01 | locus YBL061C, strain skt5, stronger effect = lower value 0.996 | locus YBR009C, strain hhf1, stronger effect = lower value 1 | locus YBR021W, strain FUR4, stronger effect = lower value 1.02 | locus YBR023C, strain chs3, stronger effect = lower value 0.996 | locus YBR171W, strain sec66, stronger effect = lower value 0.989 | locus YBR229C, strain ROT2, stronger effect = lower value 1.01 | locus YBR231C, strain swc5, stronger effect = lower value 0.977 | locus YBR279W, strain paf1, stronger effect = lower value 0.987 | locus YCL011C, strain gbp2, stronger effect = lower value 0.991 | locus YCL016C, strain dcc1, stronger effect = lower value 1.01 | locus YCL029C, strain bik1, stronger effect = lower value 1.04 | locus YCL061C, strain MRC1, stronger effect = lower value 1 | locus YCL069W, strain vba3, stronger effect = lower value 1 | locus YCR088W, strain abp1, stronger effect = lower value 1.01 | locus YDL005C, strain med2, stronger effect = lower value 1 | locus YDL035C, strain GPR1, stronger effect = lower value 1.02 | locus YDL040C, strain nat1, stronger effect = lower value 0.98 | locus YDL074C, strain BRE1, stronger effect = lower value 1.01 | locus YDL101C, strain DUN1, stronger effect = lower value 1.02 | locus YDL185W, strain tfp1, stronger effect = lower value 1.01 | locus YDL192W, strain arf1, stronger effect = lower value 1.01 | locus YDR001C, strain nth1, stronger effect = lower value 1 | locus YDR069C, strain doa4, stronger effect = lower value 0.967 | locus YDR101C, strain arx1, stronger effect = lower value 1.02 | locus YDR137W, strain rgp1, stronger effect = lower value 1.05 | locus YDR150W, strain NUM1, stronger effect = lower value 1.01 | locus YDR159W, strain sac3, stronger effect = lower value 0.995 | locus YDR162C, strain NBP2, stronger effect = lower value 1.03 | locus YDR195W, strain ref2 0.978 | locus YDR297W, strain sur2, stronger effect = lower value 0.988 | locus YDR318W, strain mcm21, stronger effect = lower value 1.02 | locus YDR334W, strain swr1, stronger effect = lower value 0.99 | locus YDR335W, strain msn5, stronger effect = lower value 1 | locus YDR388W, stronger effect = lower value 1.01 | locus YDR392W, strain spt3, stronger effect = lower value 0.981 | locus YDR502C, strain sam2, stronger effect = lower value 1.01 | locus YEL003W, strain gim4, stronger effect = lower value 0.982 | locus YEL037C, strain rad23, stronger effect = lower value 1 | locus YEL061C, strain CIN8 (second series), stronger effect = lower value 0.996 | locus YER015W, strain faa2, stronger effect = lower value 0.984 | locus YER016W, strain bim1, stronger effect = lower value 0.992 | locus YER110C, stronger effect = lower value 1.02 | locus YER111C, strain swi4, stronger effect = lower value 0.979 | locus YER155C, strain BEM2 (second series), stronger effect = lower value 0.972 | locus YER155C, strain BEM2, stronger effect = lower value 1.04 | locus YER167W, strain BCK2, stronger effect = lower value 1.02 | locus YFR010W, strain ubp6, stronger effect = lower value 0.994 | locus YGL078C, strain dbp3, stronger effect = lower value 1.01 | locus YGL086W, strain mad1, stronger effect = lower value 1.01 | locus YGL167C, strain pmr1, stronger effect = lower value 0.983 | locus YGL173C, strain kem1, stronger effect = lower value 0.996 | locus YGL227W, strain vid30, stronger effect = lower value 1 | locus YGL240W, strain doc1, stronger effect = lower value 0.998 | locus YGL248W, strain PDE1, stronger effect = lower value 1.01 | locus YGL253W, strain hxk2, stronger effect = lower value 1 | locus YGR078C, strain PAC10, stronger effect = lower value 0.999 | locus YGR135W, strain pre9, stronger effect = lower value 0.993 | locus YGR229C, strain SMI1, stronger effect = lower value 1.16 | locus YGR252W, strain gcn5, stronger effect = lower value 0.955 | locus YHR013C, strain ard1, stronger effect = lower value 1 | locus YHR027C, strain rpn1, stronger effect = lower value 0.99 | locus YHR030C, strain SLT2, stronger effect = lower value 1.02 and 0.993 | locus YHR079C, strain IRE1 (second series), stronger effect = lower value 1.01 | locus YHR079C, strain IRE1, stronger effect = lower value 1.01 | locus YHR094C, strain hxt1, stronger effect = lower value 1.01 | locus YHR129C, strain ARP1, stronger effect = lower value 1 | locus YHR142W, strain chs7, stronger effect = lower value 1.01 | locus YHR200W, strain rpn10, stronger effect = lower value 1.01 | locus YIL066C, strain RNR3, stronger effect = lower value 1.02 | locus YIL073C, strain SPO22, stronger effect = lower value 1.08 | locus YIL125W, strain kgd1, stronger effect = lower value 1.01 | locus YIR030C, strain dcg1, stronger effect = lower value 1.02 | locus YJL092W, strain hpr5, stronger effect = lower value 0.994 | locus YJL095W, strain BCK1 (second series), stronger effect = lower value 1 | locus YJL095W, strain BCK1, stronger effect = lower value 1.02 and 0.995 | locus YJL115W, strain asf1, stronger effect = lower value 0.999 | locus YJL129C, strain trk1, stronger effect = lower value 0.994 | locus YJL134W, strain LCB3, stronger effect = lower value 1.02 | locus YJL154C, strain vps35, stronger effect = lower value 1 | locus YJL164C, strain tpk1, stronger effect = lower value 1 | locus YJL166W, strain qcr8, stronger effect = lower value 1 | locus YJL168C, strain set2, stronger effect = lower value 1 | locus YJL187C, strain SWE1 (second series), stronger effect = lower value 1.01 | locus YJL187C, strain SWE1, stronger effect = lower value 1.02 | locus YJR066W, strain TOR1, stronger effect = lower value 0.906 | locus YKL009W, strain mrt4, stronger effect = lower value 1.05 | locus YKL068W, stronger effect = lower value 1.02 | locus YKL085W, strain MDH1 (second series), stronger effect = lower value 1.02 | locus YKL085W, strain MDH1, stronger effect = lower value 1.02 | locus YKL160W, strain elf1, stronger effect = lower value 0.997 | locus YKL190W, strain CNB1, stronger effect = lower value 1.01 | locus YKR001C, strain vps1, stronger effect = lower value 1.01 | locus YKR026C, strain gcn3, stronger effect = lower value 0.992 | locus YKR091W, strain srl3, stronger effect = lower value 0.998 | locus YLL001W, strain dnm1, stronger effect = lower value 1 | locus YLL026W, stronger effect = lower value 0.998 | locus YLL041C, strain sdh2, stronger effect = lower value 1 | locus YLR027C, strain aat2, stronger effect = lower value 0.988 | locus YLR039C, strain RIC1, stronger effect = lower value 1.1 | locus YLR058C, strain SHM2, stronger effect = lower value 1.02 | locus YLR102C, strain apc9, stronger effect = lower value 1.02 | locus YLR113W, strain HOG1, stronger effect = lower value 1.04 | locus YLR221C, strain rsa3, stronger effect = lower value 0.995 | locus YLR258W, strain gsy2, stronger effect = lower value 1.02 | locus YLR262C, strain YPT6 (second series), stronger effect = lower value 1.03 | locus YLR268W, strain sec22, stronger effect = lower value 1.03 | locus YLR320W, strain mms22, stronger effect = lower value 0.998 | locus YLR342W, strain FKS1 (second series), stronger effect = lower value 1.03 | locus YLR342W, strain FKS1, stronger effect = lower value 1 | locus YLR357W, strain rsc2, stronger effect = lower value 0.964 | locus YLR370C, strain arc18, stronger effect = lower value 0.995 | locus YLR371W, strain rom2, stronger effect = lower value 1.03 | locus YLR384C, strain iki3, stronger effect = lower value 0.978 | locus YLR418C, strain cdc73, stronger effect = lower value 1.03 | locus YML016C, strain PPZ1, stronger effect = lower value 0.991 | locus YML032C, strain rad52, stronger effect = lower value 1.03 | locus YML120C, strain ndi1, stronger effect = lower value 1.01 | locus YML124C, strain tub3, stronger effect = lower value 1.02 | locus YMR058W, strain fet3, stronger effect = lower value 0.928 | locus YMR078C, strain ctf18, stronger effect = lower value 1.02 | locus YMR125W, strain sto1, stronger effect = lower value 1 | locus YMR129W, stronger effect = lower value 0.996 | locus YMR205C, strain PFK2, stronger effect = lower value 1.05 | locus YMR223W, strain ubp8, stronger effect = lower value 1.01 | locus YMR231W, strain pep5, stronger effect = lower value 0.96 | locus YMR307W, strain GAS1, stronger effect = lower value 1.08 | locus YNL067W, strain RPL9B, stronger effect = lower value 1.01 | locus YNL071W, strain lat1, stronger effect = lower value 1.01 | locus YNL128W, strain TEP1, stronger effect = lower value 1.03 | locus YNL183C, strain NPR1, stronger effect = lower value 0.938 | locus YNL209W, strain ssb2, stronger effect = lower value 0.986 | locus YNL233W, strain BNI4, stronger effect = lower value 1.01 | locus YNL248C, strain rpa49, stronger effect = lower value 0.996 | locus YNL250W, strain rad50, stronger effect = lower value 1.04 | locus YNL271C, strain bni1, stronger effect = lower value 1.01 | locus YNL298W, strain CLA4, stronger effect = lower value 1.02 | locus YNL307C, strain MCK1, stronger effect = lower value 1.01 | locus YNL322C, strain KRE1 (second series), stronger effect = lower value 1 | locus YNR049C, strain mso1, stronger effect = lower value 1 | locus YNR052C, strain pop2, stronger effect = lower value 1.01 | locus YOL012C, strain htz1 0.859 | locus YOL147C, strain pex11, stronger effect = lower value 0.996 | locus YOR001W, strain rrp6, stronger effect = lower value 0.98 | locus YOR061W, strain CKA2, stronger effect = lower value 1.02 | locus YOR069W, strain VPS5, stronger effect = lower value 1.01 | locus YOR070C, strain gyp1, stronger effect = lower value 0.985 | locus YOR080W, strain dia2, stronger effect = lower value 0.992 | locus YOR083W, strain WHI5, stronger effect = lower value 0.998 | locus YOR106W, strain vam3, stronger effect = lower value 0.992 | locus YOR136W, strain idh2, stronger effect = lower value 1.02 | locus YOR144C, strain elg1, stronger effect = lower value 1.02 | locus YOR184W, strain ser1, stronger effect = lower value 1.04 | locus YOR231W, strain MKK1, stronger effect = lower value 1.03 | locus YOR265W, strain rbl2, stronger effect = lower value 1.02 | locus YOR270C, strain vph1, stronger effect = lower value 0.993 | locus YOR290C, strain snf2, stronger effect = lower value 0.992 | locus YOR316C, strain cot1, stronger effect = lower value 1.02 | locus YPL051W, strain arl3, stronger effect = lower value 0.995 | locus YPL078C, strain atp4, stronger effect = lower value 1.03 | locus YPL106C, strain sse1, stronger effect = lower value 0.974 | locus YPL240C, strain hsp82, stronger effect = lower value 0.995 | locus YPL241C, strain CIN2, stronger effect = lower value 1.01 | locus YPL256C, strain CLN2, stronger effect = lower value 0.994 | locus YPR119W, strain clb2, stronger effect = lower value 1.01 | locus YPR141C, strain kar3, stronger effect = lower value 1.02 | locus YPR163C, strain tif3, stronger effect = lower value 0.999 | locus YPR167C, strain met16, stronger effect = lower value 1.01 | strain wtn01, stronger effect = lower value 1.01
